# LMP1 NFkB inh – EBV LMP1-driven NF-kappaB luciferase reporter inhibitors, primary screen, cell-based, luminescence, single point; LMP1-induced NF-kappaB luciferase reporter cells; hit rate 0.69% among 350,000; inhibition, % at 12.5 µM; in the data active = inhibition above about 41%;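 also: 0% = neutral control wells and 100% = reference inhibitor control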
# TROY signal inh – inhibitors of TROY-driven NF-kB signaling, primary screen, Q293 LMP1-TROYcd cells, NF-kB luciferase, uHTS; Q293 LMP1-TROYcd NF-kB luciferase reporter, 4 h; hit rate 0.98% among 360,000; AID 1347056, 2019; inhibition, % at 10 µM;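 active = compounds whose plate-normalised and pattern-corrected inhibition of the luciferase reporter signal at the single screening dose is 50% or more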
# LGR2 inh – inhibitors of bursicon-induced LGR2 CRE-luciferase signal, primary screen, cell-based, HEK293, CRE-luciferase reporter, bursicon stimulation; Drosophila bursicon receptor LGR2 (rickets); bursicon-stimulated, 4 h; inhibition, % at 9.99 µM; hit rate 0.35% among 380,000;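 active = drop in luminescence signal, shown as inhibition above about 50% in the replicate tests, limit read from the data, passing the limit was not always enough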;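 also: agonist challenge used bursicon conditioned medium at about half maximal strength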
# TWEAK-Fn14 inh – inhibitors of TWEAK-Fn14 signaling, primary screen, luciferase reporter cells, uHTS; TWEAK-stimulated Fn14 reporter cells, luciferase luminescence, 8 h; inhibition, % at 10 µM; hit rate 2% among 360,000; AID 1159606, 2016; in the data active = inhibition above about 50%
# EWS-Fli inh – EWS/Fli-driven NR0B1 reporter inhibitors, primary screen, A673 cells, NR0B1 luciferase, luminescence, MLPCN library | inhibition, % at 12.6 µM | viability-normalised | AID 651661, 2012 | hit rate 0.67% among 350,000;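 active = mean inhibition of at least 50% after viability correction, with every replicate also passing that limit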;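 also: firefly luciferase signal divided by Alamar Blue viability fluorescence both relative to DMSO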
# * marks the source's active call; other numbers are inactive results; nt = not tested or not shown. A selection: hits, their analogues and other compounds. The true share with any hit is near 2.6%.
SMILES,LMP1 NFkB inh,TROY signal inh,LGR2 inh,TWEAK-Fn14 inh,EWS-Fli inh
O=C(c1ccccc1F)N1CC2(C1)[C@H](c1ccccc1)[C@H](CO)N2CC1CCCC1,nt,nt,24,nt,-3
O=C(COC(=O)c1ccccc1-n1cnnn1)c1ccc(Br)cc1,2,62*,8,72*,14
CCCCCC(=O)N1CCN(c2ccc(C(C)=O)cc2F)CC1,77*,-1,-8,-3,0
CC(C)Cn1c(-c2cccc(S(=O)(=O)N3CCOCC3)c2)n[nH]c1=S,71*,1,-12,-7,0
Oc1ccc(Cl)cc1Sc1cc(Cl)ccc1O,1,62*,nt,73*,23
O=C(O)c1ccc(CN2C(=O)c3cccc4c([N+](=O)[O-])ccc(c34)C2=O)cc1,5,71*,-2,53*,nt
COc1cc(C(C)=O)ccc1OCC(O)Cn1nc(C)c(Br)c1C (configuration not stated),62*,-26,-13,-1,-5
CO[C@@H](CN(C)S(=O)(=O)c1ccc(F)cc1)[C@@H](C)CN(C(=O)Nc1ccccc1F)[C@H](C)CO,nt,nt,-8,nt,-3
O=C(/C=C/Sc1ccccc1)c1ccccc1,-24,34,-50,90*,24
C[C@@H]1CN([C@H](C)CO)C(=O)c2cc(NC(=O)Nc3cccc4ccccc34)ccc2O[C@@H](C)CCCCO[C@H]1CN(C)Cc1ccc(C(=O)O)cc1,nt,nt,19,nt,-6
C[C@@H]1CN([C@@H](C)CO)S(=O)(=O)c2ccc(C#CC3CC3)cc2O[C@H]1CN(C)CC1CCCC1,nt,nt,0,nt,36
CC1=C(C(=O)OCc2ccc3c(c2)OCO3)C(c2ccc(Cl)cc2)NC(=O)N1 (configuration not stated),81*,70*,39,94*,36
CCCc1nc2ccc(NC(=O)c3cccs3)cc2c(=O)n1Cc1ccc(Cl)cc1,9,-9,-9,18,-10
COc1ccc(-c2cn[nH]c2-c2ccc(O)cc2O)cc1,15,45,16,74*,7
CCOC(=O)N1C(=O)[C@](c2ccc(Cl)cc2)(C(C)C)N1C(=O)OCC,-1,-3,26,34,-5
C[C@@H]1CN([C@@H](C)CO)C(=O)CCCn2cc(nn2)CO[C@H]1CN(C)Cc1ccc(-c2ccccc2)cc1,nt,nt,9,nt,0
CCN1C(=O)C(C(=O)Nc2ccc(OC)cc2)C2CC1(C)Oc1ccccc12 (configuration not stated),-9,nt,nt,78*,nt
CCCc1nnc(NC(=O)c2nc(S(=O)(=O)Cc3cccc(C)c3)ncc2Cl)s1,9,57*,-10,93*,nt
COc1cccc(-c2nn(C)c3sc(C(=O)N4CCN(c5ccccn5)CC4)cc23)c1,22,62*,nt,69*,nt
Cc1c(C(=O)N2CCN(Cc3ccc4c(c3)OCO4)CC2)sc2ncnc(N3CCN(c4ccccc4)CC3)c12,21,53*,36,87*,20
COc1ccc(C(=O)Nn2c(SCC(=O)c3ccccc3)nc3ccccc3c2=O)cc1,17,80*,nt,92*,nt
Nn1c(SCc2ccc([N+](=O)[O-])cc2)nc2ccccc2c1=O,-15,-5,-6,-2,-3
C[C@@H]1CCCCO[C@H](CN(C)C(=O)Nc2cccc3ccccc23)[C@@H](C)CN([C@H](C)CO)C(=O)c2cc(NC(=O)CCC(F)(F)F)ccc2O1,nt,nt,0,nt,-3
CCc1ccc(OCC(=O)O/N=C(\N)c2ccccn2)cc1,nt,-30,-36,-12,-68
O=C(Nc1ccc2c(c1)OCCO2)c1[nH]c(C(F)(F)F)nc1-c1ccccc1,nt,81*,8,90*,11
SMILES,LMP1 NFkB inh,TROY signal inh,LGR2 inh,TWEAK-Fn14 inh,EWS-Fli inh
Cc1ccc(S(=O)(=O)N2C[C@H]3O[C@H](CNS(=O)(=O)c4ccccc4C)CC[C@H]32)cc1,nt,nt,nt,nt,1
COc1cc2c(c(OC)c1OC)-c1ccc(OC)c(=O)cc1C(NC(C)=O)CC2 (configuration not stated),11,24,8,-23,64*
CCN1CCN(Cc2ccc(NC(=O)c3cc(NC(=O)c4cc(C)on4)cc(OC)c3)cc2C(F)(F)F)CC1,-7,2,-2,0,10
Cc1cc(C(=O)Cn2nc(C(=O)O)c3ccccc3c2=O)c(C)n1-c1ccc(F)cc1,-3,31,-26,-10,-9
c1nc(N2CCN(Cc3ccc4c(c3)OCO4)CC2)c2[nH]cnc2n1,2,9,25,-1,2
Cc1ccc(C(=O)Cn2cnc3ccccc3c2=O)cc1,-25,54*,nt,-34,nt
CCOc1ccc(C(=O)NC(=S)Nc2cccc(S(=O)(=O)NC3=NCCC3)c2)cc1,2,-26,-22,5,59*
CN1C(=O)c2cc(NS(=O)(=O)c3ccccc3Cl)ccc2OC[C@H]2O[C@H](CC(=O)O)CC[C@@H]21,nt,nt,-2,nt,4

# Screening data from PubChem.
